{"source": "the supplement of paper PMC8728848", "assay_in_all_cases": "glycan array binding signal (z-score within array); higher = stronger binding", "conditions_in_all_cases": "glycan notation: IUPAC condensed, linker removed", "key": {"[1]": {"biological_target": "Fuc(a1-2)Gal(b1-3)GalNAc(a1-3)[Fuc(a1-2)]Gal(b1-4)GlcNAc", "method_in_brief": "(§1)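 The Consortium for Functional Glycomics database supplied 3228 glycan arrays, of which those lacking an available protein sequence were dropped. The binding signal, a within-array Z-score, was averaged across arrays of the same protein sequence and across linkers. Negative scores can be read as non-binding.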"}, "[2]": {"biological_target": "Fuc(a1-2)Gal(b1-3)GlcNAc(b1-3)Gal(b1-4)Glc", "method_in_brief": "as §1"}, "[3]": {"biological_target": "Fuc(a1-2)Gal(b1-3)[Fuc(a1-4)]GlcNAc(b1-3)[Gal(b1-4)GlcNAc(b1-6)]Gal(b1-4)Glc", "method_in_brief": "as §1"}, "[4]": {"biological_target": "Fuc(a1-2)[Gal(a1-3)]Gal(b1-3)GlcNAc(b1-2)Man(a1-3)[Fuc(a1-2)[Gal(a1-3)]Gal(b1-3)GlcNAc(b1-2)Man(a1-6)]Man(b1-4)GlcNAc(b1-4)GlcNAc", "method_in_brief": "as §1"}, "[5]": {"biological_target": "Fuc(a1-2)[Gal(a1-3)]Gal(b1-3)GlcNAc(b1-2)Man(a1-3)[Fuc(a1-2)[Gal(a1-3)]Gal(b1-3)GlcNAc(b1-2)Man(a1-6)]Man(b1-4)GlcNAc(b1-4)[Fuc(a1-6)]GlcNAc", "method_in_brief": "as §1"}, "[6]": {"biological_target": "Fuc(a1-2)[Gal(a1-3)]Gal(b1-3)GlcNAc(b1-3)GalNAc", "method_in_brief": "as §1"}, "[7]": {"biological_target": "Fuc(a1-2)[Gal(a1-3)]Gal(b1-4)GlcNAc(b1-2)Man", "method_in_brief": "as §1"}, "[8]": {"biological_target": "Fuc(a1-2)[Gal(a1-3)]Gal(b1-4)GlcNAc(b1-2)Man(a1-3)[Fuc(a1-2)[Gal(a1-3)]Gal(b1-4)GlcNAc(b1-2)Man(a1-6)]Man(b1-4)GlcNAc(b1-4)GlcNAc", "method_in_brief": "as §1"}, "[9]": {"biological_target": "Fuc(a1-2)[Gal(a1-4)]Gal(b1-4)GlcNAc", "method_in_brief": "as §1"}, "[10]": {"biological_target": "Fuc(a1-2)[GalNAc(a1-3)]Gal(b1-3)GlcNAc(b1-2)Man(a1-3)[Fuc(a1-2)[GalNAc(a1-3)]Gal(b1-3)GlcNAc(b1-2)Man(a1-6)]Man(b1-4)GlcNAc(b1-4)GlcNAc", "method_in_brief": "as §1"}, "[11]": {"biological_target": "Fuc(a1-2)[GalNAc(a1-3)]Gal(b1-3)GlcNAc(b1-3)GalNAc", "method_in_brief": "as §1"}, "[12]": {"biological_target": "Fuc(a1-2)[GalNAc(a1-3)]Gal(b1-4)GlcNAc(b1-2)Man(a1-3)[Fuc(a1-2)[GalNAc(a1-3)]Gal(b1-4)GlcNAc(b1-2)Man(a1-6)]Man(b1-4)GlcNAc(b1-4)[Fuc(a1-6)]GlcNAc", "method_in_brief": "as §1"}, "[13]": {"biological_target": "Fuc(a1-2)[GalNAc(a1-3)]Gal(b1-4)GlcNAc(b1-3)GalNAc", "method_in_brief": "as §1"}, "[14]": {"biological_target": "Fuc(a1-2)[GalNAc(b1-3)]Gal", "method_in_brief": "as §1"}, "[15]": {"biological_target": "Fuc(a1-3)[Gal(b1-4)]GlcNAc(b1-4)Gal(b1-4)[Fuc(a1-3)]GlcNAc(b1-4)Gal(b1-4)[Fuc(a1-3)]GlcNAc", "method_in_brief": "as §1"}, "[16]": {"biological_target": "Fuc(a1-3)[GalNAc(b1-4)]GlcNAc", "method_in_brief": "as §1"}, "[17]": {"biological_target": "Gal(a1-3)Gal(b1-3)[Fuc(a1-4)]GlcNAc(b1-2)Man(a1-3)[Gal(a1-3)Gal(b1-3)[Fuc(a1-4)]GlcNAc(b1-2)Man(a1-6)]Man(b1-4)GlcNAc(b1-4)GlcNAc", "method_in_brief": "as §1"}, "Gal(a1-3)Gal(b1-4)GlcNAc": {"biological_target": "Gal(a1-3)Gal(b1-4)GlcNAc", "method_in_brief": "as §1"}, "[18]": {"biological_target": "Gal(a1-3)Gal(b1-4)GlcNAc(b1-6)GalNAc", "method_in_brief": "as §1"}, "[19]": {"biological_target": "Gal(b1-3)GlcNAc(b1-3)Gal(b1-4)GlcNAc(b1-2)Man(a1-3)[Gal(b1-3)GlcNAc(b1-3)Gal(b1-4)GlcNAc(b1-2)Man(a1-6)]Man(b1-4)GlcNAc(b1-4)GlcNAc", "method_in_brief": "as §1"}, "[20]": {"biological_target": "Gal(b1-3)[Fuc(a1-4)]GlcNAc(b1-3)Gal(b1-3)[Fuc(a1-4)]GlcNAc", "method_in_brief": "as §1"}, "[21]": {"biological_target": "Gal(b1-3)[Fuc(a1-4)]GlcNAc(b1-3)Gal(b1-4)GlcNAc", "method_in_brief": "as §1"}, "Gal(b1-4)Glc": {"biological_target": "Gal(b1-4)Glc", "method_in_brief": "as §1"}, "[22]": {"biological_target": "Gal(b1-4)GlcNAc(b1-3)Gal(b1-4)GlcNAc(b1-3)Gal(b1-4)GlcNAc", "method_in_brief": "as §1"}, "[23]": {"biological_target": "Gal(b1-4)GlcNAc(b1-3)Gal(b1-4)GlcNAc(b1-3)Gal(b1-4)GlcNAc(b1-3)Gal(b1-4)GlcNAc(b1-3)Gal(b1-4)GlcNAc(b1-2)Man(a1-3)[Gal(b1-4)GlcNAc(b1-3)Gal(b1-4)GlcNAc(b1-3)Gal(b1-4)GlcNAc(b1-3)Gal(b1-4)GlcNAc(b1-3)Gal(b1-4)GlcNAc(b1-2)Man(a1-6)]Man(b1-4)GlcNAc(b1-4)[Fuc(a1-6)]GlcNAc", "method_in_brief": "as §1"}, "[24]": {"biological_target": "Gal(b1-4)GlcNAc(b1-3)Gal(b1-4)GlcNAc(b1-3)GalNAc", "method_in_brief": "as §1"}, "[25]": {"biological_target": "Gal(b1-4)GlcNAc(b1-3)Gal(b1-4)GlcNAc(b1-3)[Gal(b1-4)GlcNAc(b1-3)Gal(b1-4)GlcNAc(b1-6)]GalNAc", "method_in_brief": "as §1"}, "Gal3S(b1-4)GlcNAc6S": {"biological_target": "Gal3S(b1-4)GlcNAc6S", "method_in_brief": "as §1"}}, "note": "The sample as a whole holds a higher share of the strongest signals than the screen did."}
{"binder": "KISKRILTGKK", "note": "[NK11 (Sus scrofa)]", "values": [{"measurement": "glycan array binding signal (z-score)", "setting": "[1]", "value": -0.539}, {"measurement": "glycan array binding signal (z-score)", "setting": "[2]", "value": 0.203}, {"measurement": "glycan array binding signal (z-score)", "setting": "[3]", "value": -0.767}, {"measurement": "glycan array binding signal (z-score)", "setting": "[4]", "value": -0.23}, {"measurement": "glycan array binding signal (z-score)", "setting": "[5]", "value": -0.614}, {"measurement": "glycan array binding signal (z-score)", "setting": "[6]", "value": 0.052}, {"measurement": "glycan array binding signal (z-score)", "setting": "[7]", "value": -0.085}, {"measurement": "glycan array binding signal (z-score)", "setting": "[8]", "value": 0.702}, {"measurement": "glycan array binding signal (z-score)", "setting": "[9]", "value": 0.014}, {"measurement": "glycan array binding signal (z-score)", "setting": "[10]", "value": -0.032}, {"measurement": "glycan array binding signal (z-score)", "setting": "[11]", "value": 0.052}, {"measurement": "glycan array binding signal (z-score)", "setting": "[12]", "value": 0.421}, {"measurement": "glycan array binding signal (z-score)", "setting": "[13]", "value": -1.25}, {"measurement": "glycan array binding signal (z-score)", "setting": "[14]", "value": -0.608}, {"measurement": "glycan array binding signal (z-score)", "setting": "[15]", "value": -0.886}, {"measurement": "glycan array binding signal (z-score)", "setting": "[16]", "value": -0.401}, {"measurement": "glycan array binding signal (z-score)", "setting": "[17]", "value": -0.06}, {"measurement": "glycan array binding signal (z-score)", "setting": "Gal(a1-3)Gal(b1-4)GlcNAc", "value": -0.302}, {"measurement": "glycan array binding signal (z-score)", "setting": "[18]", "value": -0.147}, {"measurement": "glycan array binding signal (z-score)", "setting": "[19]", "value": -0.818}, {"measurement": "glycan array binding signal (z-score)", "setting": "[20]", "value": -0.425}, {"measurement": "glycan array binding signal (z-score)", "setting": "[21]", "value": 3.41}, {"measurement": "glycan array binding signal (z-score)", "setting": "Gal(b1-4)Glc", "value": -0.144}, {"measurement": "glycan array binding signal (z-score)", "setting": "[22]", "value": -0.612}, {"measurement": "glycan array binding signal (z-score)", "setting": "[23]", "value": -0.483}, {"measurement": "glycan array binding signal (z-score)", "setting": "[24]", "value": 2.91}, {"measurement": "glycan array binding signal (z-score)", "setting": "[25]", "value": 3.55}, {"measurement": "glycan array binding signal (z-score)", "setting": "Gal3S(b1-4)GlcNAc6S", "value": 3.4}]}
